Data on 27 compounds can be found in PubChem BioAssay (NCATS).

Assay [1] deals with Rap guanine nucleotide exchange factor 3 (Homo sapiens) (UniProt O95398). Kind of assay: Confirmatory qHTS for agonist of cAMP-regulated guanine nucleotide exchange factor 3 (EPAC1) (AID 1645881).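 Note: EPAC1 catalysed release of BODIPY-GDP from Rap1B seen as fluorescence loss; nearly all actives have a fitted effect of over 75% in size.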 A general note: Quantitative high-throughput screening tests each substance at several concentrations.
Assay [2] addresses Rap guanine nucleotide exchange factor 4 (Homo sapiens) (UniProt Q8WZA2). The assay is described as follows: Confirmatory qHTS for agonist of cAMP-regulated guanine nucleotide exchange factor 4 (EPAC2) (AID 1645884).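 Note: nucleotide exchange releases bodipy-GDP from Rap1 and this lowers its fluorescence; % is set by controls: 0 for no effect and ±100 for the full control effect; nearly all actives have a fitted effect of over 65% in size.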
Assay [3] has the same target. The assay is described as follows: Confirmatory qHTS for antagonist of cAMP-regulated guanine nucleotide exchange factor 4 (EPAC2) (AID 1645885). Note: nearly all actives have a fitted effect of over 25% in size. Note: potency is the fitted concentration of half-maximal effect.
In assay [4] the target is Rap guanine nucleotide exchange factor 3 (Homo sapiens) (UniProt O95398). The assay is described as follows: Counterscreen qHTS for agonist of cAMP-regulated guanine nucleotide exchange factor 3 (EPAC1) (AID 1645889). Note: % of control where 0% means no effect; nearly all actives have a fitted effect of over 40% in size. An outline of the steps:
(§1)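 Rap1B–BODIPY-GDP (250 nM) with 50 uM GDP; compounds pin-transferred to 9.74 nM–152 uM final (activator) or from 7.32 nM upwards (inhibitor). Fluorescence Ex/Em 480/540 nm read at 5 and 30 min, then after adding cAMP or buffer, at room temperature.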

Assay [5] has the same target. Kind of assay: Counterscreen qHTS for antagonist of cAMP-regulated guanine nucleotide exchange factor 3 (EPAC1) (AID 1645888).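 Note: fluorescence loss as bound BODIPY-GDP is released from Rap1B; % of control where 0% means no effect.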 An outline of the steps: as §1
For assay [6], the target named is Lysosomal acid glucosylceramidase (Homo sapiens) (UniProt P04062). The assay is described as follows: Glucocerebrosidase-p2 (AID 348; in the data active = potency below about 10 µM; note: potency is the fitted concentration of half-maximal effect). The conditions noted are these: purified GBA, blue fluorogenic substrate, 40 min. An outline of the steps:
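Compounds titrated from 0.6 nM upwards against 0.2 nM enzyme in pH 5.9 citric acid/KH2PO4, taurocholate, tween-20; blue fluorogenic substrate 80 uM, 40 min room temperature, stopped and read Ex 365/Em 440 for AC50.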

Assay [7] can be described thus: AP1 Signaling Pathway (AID 357; active = well fitted curve in either direction with a large enough effect, not every such curve was filed as active;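 note: ME-180 reporter cells stimulated with EGF at its EC50 level; % is set by controls: 0 for no effect and ±100 for the full control effect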). The conditions noted are these: ME-180 AP-1-bla reporter, EGF-induced, beta-lactamase ratio, 5 h; at 7.69 µM (top of the series) unless noted. Put shortly: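 Titration-series screen for positive or negative modulators of EC50 EGF-induced signaling in ME-180 cells carrying an AP-1-driven beta-lactamase reporter. After 5 hours at 37 degrees Celsius, CCF4 460nm/530nm emission ratio gave %Activity; AC50 values derived.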

The target in assay [8] is Cytochrome P450 1A2 (Homo sapiens) (UniProt P05177). Kind of assay: p450-cyp1a2 (AID 410; calls by dose curve; note: potency is the fitted concentration of half-maximal effect). Put shortly: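 20nM CYP1A2 with 100uM Luciferin-ME (at Km) in 100mM KPO4; compound preincubated 10 min, NADPH regeneration added, 60 min at room temperature. Luciferin quantified by luminescence after detection reagent; normalized to 57 uM furafylline.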
Assay [9] in a line: NFAT Signaling Pathway (AID 444; active = well fitted curve in either direction with a large enough effect, not every such curve was filed as active;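 note: carbachol stimulus at about its EC50 of 1 µM final; % is set by controls: 0 for no effect and ±100 for the full control effect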). The settings on record: Jurkat NFAT-bla M1, carbachol, beta-lactamase ratio, 5 h; at 7.69 µM (top of the series) unless noted. An outline of the steps: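 Jurkat cells with NFAT-driven β-lactamase reporter and co-expressed M1 receptor, stimulated with carbachol (final 1 uM, ~EC50), compound titration, 5 h at 37 °C. CCF4 loaded 1 h at RT; 460/530 nm ratio gave %activity and AC50.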

The target of assay [10] is Glucocorticoid receptor (Homo sapiens) (UniProt P04150). The assay is described as follows: GR-GFP Redistribution (AID 450;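 active = compounds whose dose series gives a full or clear partial fitted curve of increased nuclear translocation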; note: potency is the fitted concentration of half-maximal effect). The settings on record: U2OS GR-GFP nuclear translocation, laser cytometry, 2 h.
For assay [11] the target is unchanged. The assay is described as follows: GR-EFC Redistribution (AID 451; calls by dose curve; note: potency is the fitted concentration of half-maximal effect). The conditions noted are these: CHO-K1 GR-EFC translocation, beta-gal luminescence, 2 h. An outline of the steps: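 CHO-K1 cells expressing nuclear EA and GR-ED fragments of b-gal; compounds titrated up to 46 uM final, 2 h at 37 C. GR nuclear translocation read as complemented b-gal luminescence after 1 h RT detection.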

A short description of assay [12]: Stat Signaling Pathway (AID 446; active = well fitted curve in either direction with a large enough effect, not every such curve was filed as active;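 note: ME-180 cervical cancer cells given 40 pM IL-6 alongside compound; SIE-controlled beta-lactamase reporter measured as 460/530 nm FRET emission ratio; % is set by controls: 0 for no effect and ±100 for the full control effect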). An outline of the steps:
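Reporter line: ME-180 cervical carcinoma, SIE-beta-lactamase. Treatment: compound with 40 pM IL-6, 5 hrs, 37 C, in low-serum OPTI-MEM with 10 mM HEPES pH 7.3. Detection: 460/530 nm fluorescence.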

Assay [13] addresses Mitogen-activated protein kinase 10 (Mus musculus) (UniProt Q61831). Kind of assay: JNK3 AlphaScreen Assay (AID 530; active = well fitted curve in either direction with a large enough effect, not every such curve was filed as active;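 note: kinase came from lysate of stimulated human HepG2 cells; signal reports phosphorylation of biotinylated GST-cJun 1-79 at Ser73 with 10 µM ATP; % is set by controls: 0 for no effect and ±100 for the full control effect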). Put shortly:
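Pre-activated (IL-1β/TNFα) JNK3 in HepG2 lysates phosphorylates biotin-GST-cJun(1-79), 10 uM ATP; anti-phospho-cJun(Ser73) AlphaScreen read at room temperature, pH 7.6 Tris buffer. Compounds pre-incubated 15 min as titrations.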
(In general: Bead proximity is the source of the signal in Alpha formats.)

For assay [14], the target named is 3',5'-cyclic-AMP phosphodiesterase 4B (Homo sapiens) (UniProt Q07343). The assay is described as follows: qHTS Assay for Inhibitors of PDE-IV (AID 607; active = well fitted activation curve with a large enough effect in the main read-out, with a control signal flat, not every such curve was filed as active; note: % of control where 0% means no effect). An outline of the steps: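 Cell-based read-out of cAMP via a modified cyclic nucleotide-gated channel and membrane potential dye (535/590 nm) in HEK293 cells expressing PDE4 endogenously. Compounds tested up to 22.9 uM final; 100 uM RO 20-1724 reference.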

SMILES strings stand for the structures. A number with no mark means an inactive call. Inconclusive results are not listed. Calls of active or inactive are those of the source. Unless noted, calls come from the whole dose curve; as a rule, active = well fitted curve in the direction sought with a large enough effect; inconclusive = small, poorly fitted or top-dose-only effect, or another doubt; inactive = no such curve, though single readings can be large; an effect the other way counts as inactive or inconclusive. Bounds are passed on as bounds.

Glucocorticoid receptor (Homo sapiens), sequence (P04150 whole entry, looked up, the tested form may be a part): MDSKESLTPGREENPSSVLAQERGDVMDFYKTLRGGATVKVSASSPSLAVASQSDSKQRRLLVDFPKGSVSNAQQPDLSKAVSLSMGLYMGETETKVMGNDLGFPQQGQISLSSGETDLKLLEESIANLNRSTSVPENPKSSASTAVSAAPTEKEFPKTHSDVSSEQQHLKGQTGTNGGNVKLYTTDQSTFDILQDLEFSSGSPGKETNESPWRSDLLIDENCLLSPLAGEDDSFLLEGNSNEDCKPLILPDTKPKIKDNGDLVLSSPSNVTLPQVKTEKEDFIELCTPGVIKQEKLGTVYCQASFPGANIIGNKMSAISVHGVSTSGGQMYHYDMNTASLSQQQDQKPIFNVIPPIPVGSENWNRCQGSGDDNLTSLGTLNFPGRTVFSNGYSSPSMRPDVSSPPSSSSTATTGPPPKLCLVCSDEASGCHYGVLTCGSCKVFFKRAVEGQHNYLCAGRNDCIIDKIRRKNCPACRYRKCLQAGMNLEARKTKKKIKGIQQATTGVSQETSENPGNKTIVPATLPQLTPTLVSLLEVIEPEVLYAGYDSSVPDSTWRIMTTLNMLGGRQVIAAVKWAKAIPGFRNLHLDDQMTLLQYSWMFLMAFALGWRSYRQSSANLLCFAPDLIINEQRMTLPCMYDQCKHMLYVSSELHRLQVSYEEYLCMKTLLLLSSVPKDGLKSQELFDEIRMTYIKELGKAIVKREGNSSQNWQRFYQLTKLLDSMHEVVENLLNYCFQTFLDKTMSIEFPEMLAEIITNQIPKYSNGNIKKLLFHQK
Rap guanine nucleotide exchange factor 4 (Homo sapiens), sequence (Q8WZA2 whole entry, looked up): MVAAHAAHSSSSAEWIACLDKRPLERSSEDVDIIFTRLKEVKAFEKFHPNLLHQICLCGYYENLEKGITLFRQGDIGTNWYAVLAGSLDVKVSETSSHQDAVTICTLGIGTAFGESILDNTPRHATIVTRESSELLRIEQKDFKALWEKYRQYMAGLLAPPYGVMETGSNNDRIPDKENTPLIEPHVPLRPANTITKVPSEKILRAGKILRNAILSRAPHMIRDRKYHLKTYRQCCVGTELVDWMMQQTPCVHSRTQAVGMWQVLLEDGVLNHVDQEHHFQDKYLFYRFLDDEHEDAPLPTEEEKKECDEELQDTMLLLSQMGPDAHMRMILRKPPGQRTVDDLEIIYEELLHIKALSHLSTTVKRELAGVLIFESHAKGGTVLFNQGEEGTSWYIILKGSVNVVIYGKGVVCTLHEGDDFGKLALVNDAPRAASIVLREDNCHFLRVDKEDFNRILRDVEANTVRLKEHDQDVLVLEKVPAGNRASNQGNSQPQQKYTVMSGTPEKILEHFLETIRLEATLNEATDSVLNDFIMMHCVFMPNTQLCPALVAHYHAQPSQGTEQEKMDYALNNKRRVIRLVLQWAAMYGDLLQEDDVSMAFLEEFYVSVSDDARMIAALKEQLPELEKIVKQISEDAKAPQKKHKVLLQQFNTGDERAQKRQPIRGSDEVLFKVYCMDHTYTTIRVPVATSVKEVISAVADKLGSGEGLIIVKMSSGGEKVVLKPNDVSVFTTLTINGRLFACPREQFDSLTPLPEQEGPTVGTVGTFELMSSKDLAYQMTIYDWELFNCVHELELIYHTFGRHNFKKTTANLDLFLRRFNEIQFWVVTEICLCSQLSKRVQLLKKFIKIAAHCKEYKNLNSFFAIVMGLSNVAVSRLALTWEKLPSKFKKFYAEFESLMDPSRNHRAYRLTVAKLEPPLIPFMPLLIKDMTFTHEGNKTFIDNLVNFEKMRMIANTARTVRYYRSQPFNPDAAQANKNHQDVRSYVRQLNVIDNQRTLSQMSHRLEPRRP
Rap guanine nucleotide exchange factor 3 (Homo sapiens), sequence (O95398 whole entry, looked up): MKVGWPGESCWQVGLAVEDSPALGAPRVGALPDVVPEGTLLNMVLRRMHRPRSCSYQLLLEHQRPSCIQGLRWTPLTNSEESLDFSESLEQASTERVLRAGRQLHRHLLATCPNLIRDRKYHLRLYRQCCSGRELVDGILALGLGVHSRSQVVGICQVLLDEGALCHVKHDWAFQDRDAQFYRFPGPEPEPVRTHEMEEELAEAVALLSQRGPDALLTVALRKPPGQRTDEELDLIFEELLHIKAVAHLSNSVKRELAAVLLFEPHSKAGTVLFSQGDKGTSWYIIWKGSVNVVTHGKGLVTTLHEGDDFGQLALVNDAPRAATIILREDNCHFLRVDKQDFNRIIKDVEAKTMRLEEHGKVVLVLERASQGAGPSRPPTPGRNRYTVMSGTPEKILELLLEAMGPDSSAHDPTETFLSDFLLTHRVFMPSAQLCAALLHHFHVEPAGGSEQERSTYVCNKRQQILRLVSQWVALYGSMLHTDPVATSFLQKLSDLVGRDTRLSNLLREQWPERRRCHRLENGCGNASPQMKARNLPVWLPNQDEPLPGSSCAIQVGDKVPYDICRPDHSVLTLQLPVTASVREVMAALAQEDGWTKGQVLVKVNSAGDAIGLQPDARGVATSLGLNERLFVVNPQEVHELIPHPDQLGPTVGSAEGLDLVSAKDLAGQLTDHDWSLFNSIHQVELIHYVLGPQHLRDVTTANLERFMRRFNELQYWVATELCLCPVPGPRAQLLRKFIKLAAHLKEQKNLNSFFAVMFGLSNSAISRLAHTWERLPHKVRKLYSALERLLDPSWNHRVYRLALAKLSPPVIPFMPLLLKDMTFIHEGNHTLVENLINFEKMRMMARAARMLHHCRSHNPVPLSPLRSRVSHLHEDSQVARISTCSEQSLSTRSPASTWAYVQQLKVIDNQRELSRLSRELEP
Lysosomal acid glucosylceramidase (Homo sapiens), sequence (P04062 whole entry, looked up): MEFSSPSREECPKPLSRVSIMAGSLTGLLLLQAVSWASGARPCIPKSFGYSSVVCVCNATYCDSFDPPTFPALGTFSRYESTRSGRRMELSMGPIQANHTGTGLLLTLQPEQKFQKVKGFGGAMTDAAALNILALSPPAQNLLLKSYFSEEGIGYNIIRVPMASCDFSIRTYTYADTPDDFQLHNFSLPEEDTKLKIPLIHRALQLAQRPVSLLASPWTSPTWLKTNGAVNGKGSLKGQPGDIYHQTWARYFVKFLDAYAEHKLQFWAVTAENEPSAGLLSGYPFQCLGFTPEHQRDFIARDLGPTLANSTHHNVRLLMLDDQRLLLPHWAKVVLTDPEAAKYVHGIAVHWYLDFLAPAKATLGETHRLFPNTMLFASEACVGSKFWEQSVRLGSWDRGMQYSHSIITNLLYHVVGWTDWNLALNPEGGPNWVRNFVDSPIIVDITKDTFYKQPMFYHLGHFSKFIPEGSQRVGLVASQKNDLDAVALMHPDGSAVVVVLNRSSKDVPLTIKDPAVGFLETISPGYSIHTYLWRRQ
Cytochrome P450 1A2 (Homo sapiens), sequence (P05177 whole entry, looked up): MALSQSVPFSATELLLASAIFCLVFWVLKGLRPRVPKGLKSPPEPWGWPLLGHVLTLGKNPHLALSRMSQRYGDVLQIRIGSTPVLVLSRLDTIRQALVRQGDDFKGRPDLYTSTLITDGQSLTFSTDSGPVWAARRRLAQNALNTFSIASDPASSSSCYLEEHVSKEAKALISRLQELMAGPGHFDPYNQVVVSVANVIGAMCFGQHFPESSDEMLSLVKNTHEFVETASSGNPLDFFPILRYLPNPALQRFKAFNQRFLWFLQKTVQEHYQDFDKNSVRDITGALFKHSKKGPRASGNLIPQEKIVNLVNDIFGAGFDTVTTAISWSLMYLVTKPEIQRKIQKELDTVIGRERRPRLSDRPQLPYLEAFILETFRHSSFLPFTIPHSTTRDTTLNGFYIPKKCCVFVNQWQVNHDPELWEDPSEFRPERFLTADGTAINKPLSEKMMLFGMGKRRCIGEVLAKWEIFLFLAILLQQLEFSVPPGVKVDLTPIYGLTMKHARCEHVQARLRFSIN
3',5'-cyclic-AMP phosphodiesterase 4B (Homo sapiens), sequence (Q07343 whole entry, looked up): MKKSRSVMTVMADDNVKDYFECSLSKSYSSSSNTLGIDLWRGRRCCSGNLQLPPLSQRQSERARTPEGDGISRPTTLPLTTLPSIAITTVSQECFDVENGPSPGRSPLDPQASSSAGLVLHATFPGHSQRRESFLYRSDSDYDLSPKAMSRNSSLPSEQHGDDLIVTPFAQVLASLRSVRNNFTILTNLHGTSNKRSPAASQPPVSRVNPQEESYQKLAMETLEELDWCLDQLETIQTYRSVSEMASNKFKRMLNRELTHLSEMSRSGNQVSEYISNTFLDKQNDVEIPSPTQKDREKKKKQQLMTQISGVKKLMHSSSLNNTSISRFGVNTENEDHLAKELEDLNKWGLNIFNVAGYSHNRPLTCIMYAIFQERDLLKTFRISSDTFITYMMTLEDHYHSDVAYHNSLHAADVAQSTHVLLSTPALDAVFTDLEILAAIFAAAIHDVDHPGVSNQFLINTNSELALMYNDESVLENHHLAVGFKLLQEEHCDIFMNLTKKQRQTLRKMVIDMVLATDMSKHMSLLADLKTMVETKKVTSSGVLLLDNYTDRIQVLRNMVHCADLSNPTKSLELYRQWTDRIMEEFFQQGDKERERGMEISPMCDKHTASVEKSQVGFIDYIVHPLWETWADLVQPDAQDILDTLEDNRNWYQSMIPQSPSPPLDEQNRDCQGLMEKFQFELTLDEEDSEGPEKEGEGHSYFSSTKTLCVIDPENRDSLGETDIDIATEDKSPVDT

Consider `Cc1cc(C)nc(SCC(=O)c2ccc(C)c(C)c2)n1`, for which the Potency result in [1], in assay [2] and in assay [4] was “inactive” each time. Moreover, the Potency in assay [3] was 13.5 µM (active).
For the compound `CCCCC[C@@H](C)N1C[C@H](COCc2ccccc2)Oc2cc(N3CC[C@@H](O)C3)ccc2S1(=O)=O`, the Potency entry in [1], in [2], in assay [3] and in assay [4] was “inactive” each time.
Regarding `Cc1cccc(N2CC(C(=O)Nc3nnc(SCC(=O)NCC4CCCO4)s3)CC2=O)c1` (centres undefined), the Potency entry in assay [1], in assay [2], in assay [3] and in assay [4] was “inactive” throughout.
As for `CC(C)n1nccc1N(Cc1ccc(Cl)cc1)S(=O)(=O)c1ccccc1`, the Potency result in assay [1], in assay [2] and in assay [5] was “inactive” each time.
As to `O=C1NC[C@H](Cc2ccc(O)cc2)N(C[C@@H]2CCCN2C[C@H](Cc2ccc(O)cc2)N2C[C@H](Cc3ccccc3)N(CC3CCCCCC3)C(=O)C2=O)C1=O`, the Potency result in [1], in [2] and in assay [5] was “inactive” throughout.
In the case of `O=C(O)c1ccc(N=N/C(=N\Nc2ccc(C(=O)O)cc2)c2ccccc2)cc1`, the Potency entry in assay [1] was “inactive”. Further, the activation in assay [2] was -13% [at 17.1 µM, percent relative to cAMP agonist control]. Moreover, the activity change, negative = inhibition in assay [5] is -1.23% [at 30.8 µM].
For the compound `O=C(Cc1c(Sc2ccccc2)c2ccccc2n1Cc1ccccc1)NCCO`, the Potency result in assay [1], in [2] and in assay [5] was “inactive” in each case.
For the compound `Cc1ccc(N=Cc2cc3c(cc2[N+](=O)[O-])OCO3)cc1[N+](=O)[O-]`, the Potency entry in assay [1] and in assay [3] was “inactive” throughout. The activation in assay [2] is -8.35% [at 17.1 µM, percent relative to cAMP agonist control]; in assay [4], -2.33% [at 30.8 µM].
As to `C/C=C\C=C/C(=O)Nc1cccc(C2=NOC3(C2)C[C@H](C(N)=O)N(C(=O)c2ccc(OC)cc2)C3)c1` (some centres undefined), the Potency result in assay [1], in assay [2] and in assay [5] was “inactive” throughout.
For `Cc1ccc(C)c(S(=O)(=O)N2CCN(C(=O)/C=C/c3ccco3)CC2)c1`, the Potency entry in assay [1], in [2], in [3] and in [4] was “inactive” each time.
For `Cc1cc(NC(=O)CS(=O)(=O)c2cn(Cc3cccc(Br)c3)c3ccccc23)no1`, the Potency entry in [1], in assay [2] and in assay [5] was “inactive” each time.
As to `COCCNc1nc(Oc2cccc(F)c2)c2sccc2n1`, the Potency entry in assay [1], in assay [2] and in assay [5] was “inactive” each time.
`Cc1ccc(SCc2cc(=O)c3c(=O)n(-c4ccccc4)[nH]c3[nH]2)cc1`: the Potency entry in [1], in assay [2] and in assay [5] was “inactive” throughout.
As for `Cc1ccc(C)c(NC(=O)CN(C)C(=O)c2ccccc2Cc2ccccc2)c1`, the Potency entry in [1], in assay [2] and in assay [5] was “inactive” each time.
Turning to `CC(C)=CCc1c(O)ccc2c1OC(c1ccc(O)c(O)c1)CC2=O` (centres undefined), the Potency result in [1], in [2] and in assay [5] was “inactive” each time.
On to `COc1cc(/C=N/NS(=O)(=O)c2ccc3ccccc3c2)ccc1OCc1ccc(C(=O)O)cc1`, for which the Potency entry in [1], in assay [2] and in [5] was “inactive” in each case.
Regarding `CN(C)c1ncc2ncc(=O)n(Cc3cccs3)c2n1`, the Potency in [6] was greater than 11.4 µM; in assay [8] it was 1.58 µM (active); in [10], greater than 9.22 µM; in assay [11] it was greater than 46 µM; in [3], 39.3 µM (active). Moreover, the values for the activity change, negative = inhibition in assay [7] and in assay [9] were -12.8% and -18.4%, respectively. The Potency entry in assay [1] and in assay [2] was “inactive” in each case.
`O=c1cc(CN2CCN(S(=O)(=O)c3cccc(Cl)c3)CC2)c2ccc(O)cc2o1`: the Potency result in assay [1], in assay [2] and in assay [5] was “inactive” in each case.
For `O=C(Nc1ccccc1N1CCCCC1)c1cnccn1`, the Potency result in [1] and in assay [3] was “inactive” in each case. In addition, the activation was 0% [at 17.1 µM, percent relative to cAMP agonist control] in [2] and 21.6% [at 30.8 µM] in assay [4].
`Fc1ccc2c(-c3cccc(C(F)(F)F)c3)c(-c3ccccc3)ncc2c1`: the Potency result in assay [1], in [2] and in assay [5] was “inactive” in each case.
On to `CCOc1ccccc1CNC(=O)Cn1nc(C)c2c(C)n(-c3ccc(C)cc3)nc2c1=O`, for which the Potency entry in assay [1] and in assay [3] was “inactive” throughout. The activation in assay [2] is -0.659% [at 17.1 µM, percent relative to cAMP agonist control]; in assay [4], 18.3% [at 30.8 µM].
On to `COC(=O)c1ccccc1NC(=S)NC(=O)c1ccc(C)cc1`, for which the Potency result in [1] and in assay [3] was “inactive” each time. The activation in assay [2] was 2.96% [at 17.1 µM, percent relative to cAMP agonist control]; in assay [4] it was 7.2% [at 30.8 µM].
Turning to `CC(C)CNC(=O)C1Nc2ccc(OC(F)(F)F)cc2C2C=CCC12` (centres undefined), the Potency result in [1], in [2] and in assay [5] was “inactive” each time.
For the compound `CC(=O)NC(c1ccccc1)c1c(O)ccc2ccccc12` (centres undefined), the Potency entry in [1] was “inactive”. In addition, the activation in assay [2] was 2.11% [at 17.1 µM, percent relative to cAMP agonist control]. The activity change, negative = inhibition in assay [5] was -4.37% [at 30.8 µM].
As to `COc1ccccc1[C@@]1(C)ON(c2ccccc2C(F)(F)F)C1=O`, the Potency result in assay [1], in assay [2] and in [5] was “inactive” in each case.
Turning to `O=C(Nc1ccc(Cl)cc1)Nc1ccccc1NS(=O)(=O)c1cccs1`, the Potency result in [1] and in assay [3] was “inactive” each time. Besides, the activation is 7.96% [at 17.1 µM, percent relative to cAMP agonist control] in assay [2] and 27.1% [at 30.8 µM] in assay [4].
Turning to `CCOc1ccc2nc3cc(N=Nc4ccc(N)nc4N)ccc3c(N)c2c1`, the Potency was greater than 11.4 µM in [6], 0.794 µM (active) in assay [8], greater than 46 µM in [10] and greater than 9.22 µM in [11]. Further, the activity change, negative = inhibition is 4.95% in [7] and -7.05% [at 11.4 µM] in assay [13]. The compound was classed as inactive in [12]. Besides, the Potency result in assay [14], in assay [1] and in assay [3] was “inactive” in each case. The activation in [2] is 2.08% [at 17.1 µM, percent relative to cAMP agonist control].
